# Most compounds without a hit are left out; they make up all but 4.5% or so of the library.
# 697 NFkB inh – lowers PMA/ionomycin-induced NF-kB signal in 697 B cells | AID 435022 | inhibition, % at 4 µM | 0.33% of 330,000 active | 697 B-cell NF-kB luciferase reporter, 16 h; in the data active means inhibition above about 35%
# aSyn UTR inh – 5' untranslated region of α-synuclein, MLPCN primary screen. alpha-synuclein 5'UTR reporter, inhibitor activity. inhibition, % (tested at 7.5 µM). 0.82% of 300,000 active. AID 1813; in the data active means inhibition above about 60%;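 further: H4 neuroglioblastoma cells stably carrying SNCA 5'UTR luciferase fusion; 0% = DMSO wells and 100% = positive control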
# Gli-Sufu block – blocks Gli-Sufu signaling in a luciferase reporter. Sufu-KO-LIGHT fibroblasts, Gli luciferase reporter luminescence. inhibition, % at 5 µM. 0.74% of 340,000 active. AID 588413;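 active means inhibition above about 55%, limit read from the data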;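 further: 0% = DMSO-treated cells and 100% = wells with medium but no cells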
# Jurkat NFkB inh – inhibitors of the PMA/ionomycin-induced NF-kB reporter in Jurkat cells. PMA/ionomycin-induced NF-kB luciferase reporter, luminescence. inhibition, % at 4 µM. 0.53% of 330,000 active. AID 435003; in the data active means inhibition above about 50%
# Mdm2 MdmX PPI – inhibitors of human Mdm2/MdmX interaction | O15151+Q00987 | SaOS-2 split-luciferase Mdm2/MdmX complementation, luminescence | inhibition, % at 8 µM | 3% of 330,000 active | AID 485346;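 active means inhibition of at least 50% at 8 µM in the primary screen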
# Target sequence (O15151 whole entry, looked up): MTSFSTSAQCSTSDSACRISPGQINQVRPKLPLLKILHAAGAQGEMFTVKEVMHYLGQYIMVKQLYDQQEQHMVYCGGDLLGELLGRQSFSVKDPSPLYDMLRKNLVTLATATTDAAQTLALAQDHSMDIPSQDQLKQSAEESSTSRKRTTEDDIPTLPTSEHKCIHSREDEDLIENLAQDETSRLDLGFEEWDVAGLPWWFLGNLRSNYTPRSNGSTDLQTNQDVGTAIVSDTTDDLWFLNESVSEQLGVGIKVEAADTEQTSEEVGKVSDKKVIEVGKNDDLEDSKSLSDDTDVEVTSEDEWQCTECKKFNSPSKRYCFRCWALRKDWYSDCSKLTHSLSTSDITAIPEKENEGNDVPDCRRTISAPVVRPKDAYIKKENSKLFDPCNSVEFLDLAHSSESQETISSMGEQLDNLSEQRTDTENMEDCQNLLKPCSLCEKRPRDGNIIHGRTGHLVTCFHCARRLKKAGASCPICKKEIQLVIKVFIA
# Target sequence (Q00987 whole entry, looked up): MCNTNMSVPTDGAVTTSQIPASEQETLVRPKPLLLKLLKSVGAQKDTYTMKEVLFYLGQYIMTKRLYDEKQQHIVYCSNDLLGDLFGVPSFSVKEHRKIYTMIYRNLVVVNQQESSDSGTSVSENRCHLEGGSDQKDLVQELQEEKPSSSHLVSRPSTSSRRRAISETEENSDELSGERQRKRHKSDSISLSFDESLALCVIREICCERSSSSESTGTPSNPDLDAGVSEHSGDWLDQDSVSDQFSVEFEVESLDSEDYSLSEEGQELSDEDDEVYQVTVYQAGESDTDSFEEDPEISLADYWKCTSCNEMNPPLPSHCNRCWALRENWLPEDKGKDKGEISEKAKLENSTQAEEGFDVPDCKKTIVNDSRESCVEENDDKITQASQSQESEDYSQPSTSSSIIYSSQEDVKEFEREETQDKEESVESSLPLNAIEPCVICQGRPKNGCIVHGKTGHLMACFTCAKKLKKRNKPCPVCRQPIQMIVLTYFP
# CSC inhib – cancer stem cell inhibition | cancer stem cell-like cells viability, luminescence | inhibition, % at 7.5 µM | 1.1% of 300,000 active; in the data active means inhibition above about 75%; tested in HMLE shEcad cells
# Mdm2-MdmX conf – human Mdm2/MdmX binding inhibition, confirmed. shares compounds with Mdm2 MdmX PPI. luminescent assay. inhibition, % at 8 µM. 55% of 10,000 active. AID 489028; in the data active means inhibition above about 40%
# FLuc counter – full-length luciferase inhibition in Mdm2/MdmX counter-screen. shares compounds with Mdm2 MdmX PPI. SaOS-2 full-length luciferase counterscreen, luminescence. inhibition, % at 8 µM. 77% of 6,200 active;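 active means mean inhibition at 8 µM reaching about 37%, which flags the compound as non-specific, limit read from the data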;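 further: p53-null SaOS-2 cells with luciferase driven by a doxycycline-inducible promoter; compound on cells about two nights before reading with doxycycline added after day one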
# An asterisk follows results filed as active; u = inconclusive; x = not tested or not shown.
SMILES,697 NFkB inh,aSyn UTR inh,Gli-Sufu block,Jurkat NFkB inh,Mdm2 MdmX PPI,CSC inhib,Mdm2-MdmX conf,FLuc counter
CC(=O)N1[C@H](C)C=C[C@]1(Cc1ccccc1)C(=O)O,3,-14,-10,-11,15,-3,x,x
Cc1nn(-c2ccccc2)c(Cl)c1C1C(C#N)=C(N)Oc2n[nH]c(C)c21 (stereo not drawn),-16,-9,15,-1,53*,10,23,x
COc1cc(OC)c(C(=O)O/N=C(\N)c2cccc(C)c2)cc1OC,-18,-67,0,-9,79*,-2,47*,100*
COc1ccccc1C1CC(=O)Nc2cc(C)c(C)cc21 (stereo not drawn),-19,63*,20,35,60*,39,55*,60*
O=C(CSc1nnc2c3ccccc3c3ccccc3c2n1)Nc1ccccc1F,11,39,39,-1,76*,14,-3,x
O=C(O)CCc1ccc(S(=O)(=O)NCCc2ccccc2)cc1,5,13,0,-9,-24,-8,x,x
COc1ccc(NC(=O)CSc2nc3sc(C)c(C)c3c(=O)n2Cc2ccco2)cc1,4,36,2,3,87*,x,12,x
COC(=O)/C=C/c1cccc([C@H]2[C@@H]3C=CC[C@@H](C)[C@@H]3C(=O)N2Cc2ccccc2)c1,28,x,1,x,16,x,x,x
CSc1ncccc1C(=O)NC(C)C1CC2CCC1C2 (stereo not drawn),8,-2,-1,-2,2,-11,x,x
COC(=O)C1=C(C)N(Cc2ccccc2)C(=NCc2cc(OC)c(OC)c(OC)c2)N[C@H]1c1cccc(F)c1,-8,-10,8,6,62*,-2,22,x
CC(C)(C)OC(=O)N[C@@H](Cc1ccccc1)c1nnc(S(=O)(=O)Cc2ccccc2)o1,-23,x,x,37,100*,131*,70*,0
O=C(CSC(=S)N1CCCC1)N(Cc1nnc(-c2ccccc2Cl)o1)C1CC1,20,x,2,-9,-1,x,x,x
COc1ccc([N+](=O)[O-])c(S(=O)(=O)c2ccccc2)n1,27,-49,4,30,99*,45,98*,52*
O=C(Nc1cccc(-c2nc3ccccc3[nH]2)c1)c1ccco1,-38,-46,-12,-15,-29,-18,x,x
Cc1ccc(S(=O)(=O)N2CCN(c3ccccc3)CC2)cc1C(N)=O,14,5,7,-15,-2,-2,x,x
COc1ccc2cc3c(N)nn(C(=O)c4cccc([N+](=O)[O-])c4)c3nc2c1,-9,36,-36,27,88*,-10,67*,32
Cc1cc2nnn(-c3nnc(-c4ccccc4)c4ccccc34)c2cc1C,9,2,-1,-3,49,-4,x,x
CC(N)=Nc1ccc([N+](=O)[O-])cc1,12,6,-4,-16,-16,-11,x,x
O=C(Nc1ccc2c(c1)OCCO2)c1cccc2nc3ccccc3nc12,-5,u,9,2,78*,83*,57*,28
CCN(CCNC(=O)C1CCN(Cc2nc(-c3cccc(Cl)c3)oc2C)CC1)c1ccccc1,4,24,-19,3,52*,22,51*,61*
CC(=O)NC(CC(=O)N1CCCC1)c1ccccc1 (stereo not drawn),6,3,-1,5,16,4,x,x
COc1ccc(C(=O)/C=C2/C(=O)Nc3ccccc32)c(OC)c1,-2,-44,-3,14,86*,75*,26,x
COc1ccc(-c2csc(N(CCCN(C)C)C(=O)c3ccc(C(C)(C)C)cc3)n2)cc1,-22,-3,-3,-17,54*,26,39,x
Cc1ccc(CS(=O)(=O)c2ncc(Cl)c(C(=O)Nc3nnc(C(C)C)s3)n2)cc1,-50,-56,32,22,96*,111*,38,0
CC(C)(CNC(=O)c1ccc(S(=O)(=O)Nc2ccc(Cl)cc2)cc1)N1CCOCC1,-2,x,7,-11,28,x,x,x

# Compound activity as filed in PubChem.
